This is a sample that favours compounds with a hit; in the whole collection about 5.4% have one here.
CtBP-E1A blk – qHTS Assay for Inhibitors of the CtBP/E1A Interaction; CtBP / adenovirus E1A interaction (AlphaScreen); AlphaScreen GST-E1A/His-CtBP binding, 1536-well; hits give low values; activity change, % (test concentration not listed); hit rate 0.49% among 340,000; AID 651724, 2012; in the data active means activity change below about -65%; inconclusive means mostly about -30% to -63%
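Homogeneous bead-based format: GST-tagged E1A captured on glutathione donor beads, His-tagged CtBP on nickel acceptor beads; compounds precede bead addition by 2 h at 37 °C.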
RORgamma inh – qHTS for inhibitors of ROR gamma transcriptional activity | Nuclear receptor ROR-gamma (Mus musculus), P51450 | Drosophila S2 Gal4-RORgamma UAS-luciferase reporter, 20 h | Potency, µM (top dose mostly 53.6 µM), most hits filed as inhibitors | hit rate 5.4% among 310,000 | AID 2551, 2010; further: nearly all actives have a fitted effect of over 60% in size
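Compounds are pin-transferred onto Drosophila Schneider cells expressing a copper-inducible Gal4–ROR gamma transactivation domain fusion. After 1 hr, copper sulfate is added to 700 uM final; luciferase is read 20 hr later.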
Gal4-VP16 FLuc – VP16 counterscreen qHTS for inhibitors of ROR gamma transcriptional activity; Drosophila S2 Gal4-VP16 UAS-luciferase, luminescence, 20 h; Potency, µM (top dose mostly 53.6 µM), actives largely listed as inhibitors; hit rate 3.5% among 310,000; AID 2546, 2010;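 further: Gal4-VP16 expression switched on by copper sulfate through the metallothionein promoter; nearly all actives have a fitted effect of over 50% in size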
p53 reactivation – qHTS assay for re-activators of p53 using a Luc reporter. H1299 p53-A138V BP100-luciferase reporter, luminescence, 24 h. Potency, µM (highest dose often 92.2 µM), actives largely listed as activators. hit rate 0.063% among 320,000; further: nearly all actives have a fitted effect of over 45% in size
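p53-null H1299 cells stably carrying temperature-sensitive p53-A138V and a BP100-luciferase reporter were pinned with compounds (4-point, 1:5 series) and held 24 hrs at 37 deg C. Luminescence was read 10 min after detection reagent.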
Six1-Eya2 blk – qHTS Assay for Inhibitors of the Six1/Eya2 Interaction; Homeobox protein SIX1 (Homo sapiens) + Protein phosphatase EYA2 (Homo sapiens), …; AlphaScreen GST-Six1/His-Eya2 binding, biochemical; hits give low values; activity change, % (test concentration not listed); hit rate 0.56% among 360,000; in the data active means activity change below about -65%; inconclusive means mostly about -30% to -63%
Target sequence (O00167 whole entry, looked up): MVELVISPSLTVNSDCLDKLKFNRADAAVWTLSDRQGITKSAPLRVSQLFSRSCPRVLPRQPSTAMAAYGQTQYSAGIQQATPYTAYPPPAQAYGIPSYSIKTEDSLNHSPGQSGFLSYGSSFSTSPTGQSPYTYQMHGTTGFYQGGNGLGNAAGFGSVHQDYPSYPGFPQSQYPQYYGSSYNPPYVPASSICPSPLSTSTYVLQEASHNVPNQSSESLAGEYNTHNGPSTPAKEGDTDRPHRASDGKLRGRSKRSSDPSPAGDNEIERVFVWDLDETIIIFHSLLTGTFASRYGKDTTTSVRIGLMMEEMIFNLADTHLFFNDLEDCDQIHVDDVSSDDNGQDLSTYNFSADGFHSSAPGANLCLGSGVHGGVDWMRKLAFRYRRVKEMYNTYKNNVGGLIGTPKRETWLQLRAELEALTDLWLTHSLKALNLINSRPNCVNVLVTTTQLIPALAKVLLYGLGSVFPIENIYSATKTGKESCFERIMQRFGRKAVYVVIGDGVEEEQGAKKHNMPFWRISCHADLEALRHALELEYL
Target sequence (Q15475 whole entry, looked up): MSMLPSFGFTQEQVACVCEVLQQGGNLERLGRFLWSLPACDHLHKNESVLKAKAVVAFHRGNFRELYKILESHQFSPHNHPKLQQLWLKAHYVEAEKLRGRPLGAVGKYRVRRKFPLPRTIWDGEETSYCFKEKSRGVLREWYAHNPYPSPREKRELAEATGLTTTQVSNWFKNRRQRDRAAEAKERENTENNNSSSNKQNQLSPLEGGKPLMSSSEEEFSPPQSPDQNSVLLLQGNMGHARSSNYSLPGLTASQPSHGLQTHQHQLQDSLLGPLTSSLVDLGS
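AlphaScreen luminescence read after one hour at 37 °C in darkness. Pin-transferred compounds met GST-Six1 and His-Eya2 protein (5X stock 250 nM/500 nM) plus glutathione donor and Ni-chelate acceptor beads (5X, 50 ug/mL).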
Of the large screens only hits and unclear results are named; the others gave an inactive call. Unless noted, the call rests on the fitted dose curve; in most records, active means well fitted curve in the direction sought with a large enough effect; inconclusive means small, poorly fitted or top-dose-only effect, or another doubt; inactive means no such curve, though single readings can be large; an effect the other way counts as inactive or inconclusive.

CC(C)(C)C(=O)Nc1ccc(NC(=O)c2ccco2)nc1	RORgamma inh 0.2µM, Gal4-VP16 FLuc 0.56µM
c1c2c(cc3sc(N4CCOCC4)nc13)OCO2	RORgamma inh inconclusive, Gal4-VP16 FLuc inconclusive
c1ccc2c(c1)[nH]c1c(N3CCC4(CC3)OCCO4)ncnc12	Gal4-VP16 FLuc inconclusive
Cc1cccc(NC(=S)NC(=O)c2ccc(-c3ccccc3)cc2)n1	RORgamma inh 4µM, Gal4-VP16 FLuc inconclusive, p53 reactivation inconclusive
c1ccc(-c2cn(-c3ccccc3)c3[n+]2CCS3)cc1	none
COc1ccc(NC(C)C(=O)Nc2cccc(S(=O)(=O)N3CCOCC3)c2)cc1OC (stereo not drawn)	none (no result: RORgamma inh, Gal4-VP16 FLuc)
COc1cccc(C(=O)NCCS(=O)(=O)N2CCC(C)CC2)c1	none (no result: RORgamma inh, Gal4-VP16 FLuc)
COc1ccccc1C(=O)NCc1ccccn1	RORgamma inh 8.9µM (no result: CtBP-E1A blk)
Cc1cccc(-n2nc(C(=O)c3ccco3)cc(-c3nc4ccccc4[nH]3)c2=N)c1	RORgamma inh 2.5µM, Gal4-VP16 FLuc 5µM (no result: CtBP-E1A blk)
COc1ccc(Cl)c2c1[nH]c1nc(SCc3ccccn3)nnc12	CtBP-E1A blk inconclusive, p53 reactivation inconclusive, Six1-Eya2 blk -67
CC1CCc2c(nc3sc4c(c3c2N)CCCC4)C1 (stereo not drawn)	RORgamma inh 13µM, Gal4-VP16 FLuc inconclusive, p53 reactivation inconclusive
Cc1ccc(Cl)cc1NC(=S)NCc1cccn1C	RORgamma inh 7.1µM, Gal4-VP16 FLuc 7.9µM
CC(C)Nc1ccc(Cl)cc1[N+](=O)[O-]	none (no result: CtBP-E1A blk, Six1-Eya2 blk)
C/C(=N\O)c1cc(Cl)cc(Cl)c1O	RORgamma inh inconclusive
O=c1[nH]c(-c2ccccn2)nc(C(F)(F)F)c1Br	CtBP-E1A blk -83, RORgamma inh 2.2µM, Gal4-VP16 FLuc 5µM, Six1-Eya2 blk -76
COC(c1ccccc1)C(C)C(OC)C(C)C(OC)C(C)C(C)=O (stereo not drawn)	none (no result: CtBP-E1A blk, p53 reactivation, Six1-Eya2 blk)
COc1ccc(C(=O)CC(=O)C(=O)Nc2cccc(F)c2)cc1	RORgamma inh 7.1µM, Gal4-VP16 FLuc 7.1µM
CCOC(=O)C1=C(C)Nc2ncnn2C1c1c[nH]c2ccccc12 (stereo not drawn)	RORgamma inh 10µM
O=C(CSc1nnnn1-c1ccc(Cl)cc1)NC1CCS(=O)(=O)C1 (stereo not drawn)	none (no result: CtBP-E1A blk, RORgamma inh, Gal4-VP16 FLuc)
O=C(CCc1nc2ccccc2c(=O)[nH]1)NCc1ccco1	none
COc1cc2ccccc2cc1C(=O)NNC(=O)c1ccccc1O	RORgamma inh 11µM, Gal4-VP16 FLuc inconclusive (no result: CtBP-E1A blk, Six1-Eya2 blk)
COc1ccccc1C(=O)NC(=S)Nc1ccccc1N1CCCC1	RORgamma inh 10µM, Gal4-VP16 FLuc inconclusive, p53 reactivation inconclusive (no result: CtBP-E1A blk, Six1-Eya2 blk)
CCOC(=O)N1N=C(c2ccccc2)CC1(O)C(F)(F)F (stereo not drawn)	none
CCOC(=O)c1ccccc1NC(=O)CN(c1ccc(OCC)cc1)S(C)(=O)=O	none (no result: CtBP-E1A blk, Six1-Eya2 blk)
N#Cc1c(N)nc(Sc2ccc(Cl)cc2)c(C#N)c1-c1ccccc1Cl	Gal4-VP16 FLuc inconclusive
COc1ccc(NC(=O)Cc2ccsc2)cc1S(=O)(=O)N1CCOCC1	none (no result: CtBP-E1A blk, RORgamma inh, Gal4-VP16 FLuc)
COc1ccccc1NC(=O)c1ccc(NC(=O)CSc2ncn[nH]2)cc1	none
CCc1noc(C)c1C(=O)NNC(=O)c1ccc(N(CC)CC)cc1	none (no result: CtBP-E1A blk, RORgamma inh, Gal4-VP16 FLuc)
COc1ccc(S(=O)(=O)N/N=C\c2ccc3c(c2)OCO3)c(OC)c1	RORgamma inh inconclusive, Gal4-VP16 FLuc 11µM
CCOC(=O)N/N=C/c1cn(CCCOc2ccccc2)c2ccccc12	none
Cc1cc(C)cc(OCC(=O)NNC(=O)c2cc(C)[nH]n2)c1	none
Cc1ccc(OCCN2CCN(C(=O)CCC(=O)Nc3nnc(C(C)C)s3)CC2)cc1	Gal4-VP16 FLuc 13µM
O=C(Nc1nccs1)c1cc2c(s1)CCCCC2	Gal4-VP16 FLuc 7.94µM
CCNC(=S)N/N=C(\C)c1cccc([N+](=O)[O-])c1	RORgamma inh 3.98µM, Gal4-VP16 FLuc 4.47µM
COc1ccccc1/C=C/C(=O)NCC(=O)N/N=C/c1ccc(C)o1	none

Bioassay records (PubChem)
